Tests used:
Assay in all cases: yeast three-hybrid, YBZ-1, SC-Leu-His + 0.5 mM 3-AT, 4 days
Conditions in all cases: tags: N-Gal4 AD-HA kept; label: inside an RPR1-promoter hybrid RNA with tandem MS2 sites; ssRNA
PUM1 PUF domain R8-RYA = PUM1 PUF domain R8-RYA (Homo sapiens, UniProt Q14671 828-1176, N1122R;Q1126A)
Procedure, shortened: (§1)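 Each repeat of the Pumilio-1 PUF domain was randomized at its three base-contacting residues, and these libraries were co-expressed from a centromeric plasmid with matching RNA elements in strain YBZ-1. After four days on SC-Leu (input) or SC-Leu-His + 0.5 mM 3-AT (selection), the repeat regions were PCR-amplified and Illumina-sequenced. The interaction score compares variant frequency between input and selection as a log change, computed in log2 with a pseudocount of 1 for absent variants.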

PUM1 PUF domain R3-LRT = PUM1 PUF domain R3-LRT (Homo sapiens, UniProt Q14671 828-1176, C935L;Q939T)
Procedure, shortened: as §1

PUM1 PUF domain R3-GFP = PUM1 PUF domain R3-GFP (Homo sapiens, UniProt Q14671 828-1176, C935G;R936F;Q939P)
Procedure, shortened: as §1

PUM1 PUF domain R3-CPT = PUM1 PUF domain R3-CPT (Homo sapiens, UniProt Q14671 828-1176, R936P;Q939T)
Procedure, shortened: as §1

PUM1 PUF domain R3-CRP = PUM1 PUF domain R3-CRP (Homo sapiens, UniProt Q14671 828-1176, Q939P)
Procedure, shortened: as §1

PUM1 PUF domain R5-HRG = PUM1 PUF domain R5-HRG (Homo sapiens, UniProt Q14671 828-1176, C1007H;Q1011G)
Procedure, shortened: as §1

PUM1 PUF domain R6-SWR = target: T1, PUM1 PUF domain R6-SWR (Homo sapiens, UniProt Q14671 828-1176, N1043S;Y1044W;Q1047R)
T1 sequence: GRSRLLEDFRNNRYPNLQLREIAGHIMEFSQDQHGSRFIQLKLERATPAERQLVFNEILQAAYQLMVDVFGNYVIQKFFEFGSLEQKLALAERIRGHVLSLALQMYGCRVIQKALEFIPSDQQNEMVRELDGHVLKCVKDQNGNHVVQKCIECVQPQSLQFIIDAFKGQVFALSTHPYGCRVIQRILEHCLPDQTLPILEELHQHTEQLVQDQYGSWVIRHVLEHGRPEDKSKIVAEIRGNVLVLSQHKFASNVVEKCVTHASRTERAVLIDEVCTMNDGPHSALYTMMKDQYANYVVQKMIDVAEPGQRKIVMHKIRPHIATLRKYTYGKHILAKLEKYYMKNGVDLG
Procedure, shortened: as §1

PUM1 PUF domain R5-EHR = PUM1 PUF domain R5-EHR (Homo sapiens, UniProt Q14671 828-1176, C1007E;R1008H;Q1011R)
Procedure, shortened: as §1

PUM1 PUF domain R4-ALS = PUM1 PUF domain R4-ALS (Homo sapiens, UniProt Q14671 828-1176, N971A;H972L;Q975S)
Procedure, shortened: as §1

PUM1 PUF domain R7-LHG = PUM1 PUF domain R7-LHG (Homo sapiens, UniProt Q14671 828-1176, S1079L;N1080H;E1083G)
Procedure, shortened: as §1

GGCUAGAACUAGUGGAUCCCCCGGCGCCCGGCGGCUCGAGCCCGGGUAAGCGUAAAUAGUCUGCAUGCCGCCGGGCGCCAUGCCUGCAGGUCGACUCUAGAAAACAUG
binding signal (PUM1 PUF domain R8-RYA): 6.7 log2 enrichment (interaction score)

GGCUAGAACUAGUGGAUCCCCCGGCGCCCGGCGGCUCGAGCCCGGGUAAGUGUAAUUAGUCUGCAUGCCGCCGGGCGCCAUGCCUGCAGGUCGACUCUAGAAAACAUG
binding signal (PUM1 PUF domain R3-LRT): 1.36 log2 enrichment (interaction score)
binding signal (PUM1 PUF domain R3-GFP): 4.82 log2 enrichment (interaction score)
binding signal (PUM1 PUF domain R3-CPT): 1.02 log2 enrichment (interaction score)
binding signal (PUM1 PUF domain R3-CRP): 1.1 log2 enrichment (interaction score)

GGCUAGAACUAGUGGAUCCCCCGGCGCCCGGCGGCUCGAGCCCGGGUAAGUGUUAAUAGUCUGCAUGCCGCCGGGCGCCAUGCCUGCAGGUCGACUCUAGAAAACAUG
binding signal (PUM1 PUF domain R5-HRG): 3.89 log2 enrichment (interaction score)

GGCUAGAACUAGUGGAUCCCCCGGCGCCCGGCGGCUCGAGCCCGGGUAAGUGUCAAUAGUCUGCAUGCCGCCGGGCGCCAUGCCUGCAGGUCGACUCUAGAAAACAUG
binding signal (PUM1 PUF domain R5-HRG): 1.78 log2 enrichment (interaction score)

GGCUAGAACUAGUGGAUCCCCCGGCGCCCGGCGGCUCGAGCCCGGGUAAGUGCAAAUAGUCUGCAUGCCGCCGGGCGCCAUGCCUGCAGGUCGACUCUAGAAAACAUG
binding signal (PUM1 PUF domain R6-SWR): 7.3 log2 enrichment (interaction score)

GGCUAGAACUAGUGGAUCCCCCGGCGCCCGGCGGCUCGAGCCCGGGUAAGUGUAAAUAGUCUGCAUGCCGCCGGGCGCCAUGCCUGCAGGUCGACUCUAGAAAACAUG
binding signal (PUM1 PUF domain R5-EHR): 3.38 log2 enrichment (interaction score)
binding signal (PUM1 PUF domain R4-ALS): 4.11 log2 enrichment (interaction score)
binding signal (PUM1 PUF domain R5-HRG): 0.26 log2 enrichment (interaction score)
binding signal (PUM1 PUF domain R3-CPT): 2.54 log2 enrichment (interaction score)
binding signal (PUM1 PUF domain R3-CRP): 4.84 log2 enrichment (interaction score)
binding signal (PUM1 PUF domain R6-SWR): 8.07 log2 enrichment (interaction score)

GGCUAGAACUAGUGGAUCCCCCGGCGCCCGGCGGCUCGAGCCCGGGUAAGUCUAAAUAGUCUGCAUGCCGCCGGGCGCCAUGCCUGCAGGUCGACUCUAGAAAACAUG
binding signal (PUM1 PUF domain R7-LHG): 3.19 log2 enrichment (interaction score)

GGCUAGAACUAGUGGAUCCCCCGGCGCCCGGCGGCUCGAGCCCGGGUAAGUGUAAGUAGUCUGCAUGCCGCCGGGCGCCAUGCCUGCAGGUCGACUCUAGAAAACAUG
binding signal (PUM1 PUF domain R3-LRT): 4.37 log2 enrichment (interaction score)
binding signal (PUM1 PUF domain R3-CRP): 1.62 log2 enrichment (interaction score)

GGCUAGAACUAGUGGAUCCCCCGGCGCCCGGCGGCUCGAGCCCGGGUAAGUUUAAAUAGUCUGCAUGCCGCCGGGCGCCAUGCCUGCAGGUCGACUCUAGAAAACAUG
binding signal (PUM1 PUF domain R7-LHG): 4.5 log2 enrichment (interaction score)
